Source: PubChem BioAssay
Six1-Eya2 inh: inhibitors of human Six1/Eya2 interaction; AlphaScreen GST-Six1/His-Eya2 binding, biochemical; hits give low values; activity change, % (concentration not given with the values); 360,000 compounds, 0.56% hits; in the data active = activity change below about -65%; inconclusive = mostly about -30% to -63%
Target sequence (O00167 whole entry, looked up): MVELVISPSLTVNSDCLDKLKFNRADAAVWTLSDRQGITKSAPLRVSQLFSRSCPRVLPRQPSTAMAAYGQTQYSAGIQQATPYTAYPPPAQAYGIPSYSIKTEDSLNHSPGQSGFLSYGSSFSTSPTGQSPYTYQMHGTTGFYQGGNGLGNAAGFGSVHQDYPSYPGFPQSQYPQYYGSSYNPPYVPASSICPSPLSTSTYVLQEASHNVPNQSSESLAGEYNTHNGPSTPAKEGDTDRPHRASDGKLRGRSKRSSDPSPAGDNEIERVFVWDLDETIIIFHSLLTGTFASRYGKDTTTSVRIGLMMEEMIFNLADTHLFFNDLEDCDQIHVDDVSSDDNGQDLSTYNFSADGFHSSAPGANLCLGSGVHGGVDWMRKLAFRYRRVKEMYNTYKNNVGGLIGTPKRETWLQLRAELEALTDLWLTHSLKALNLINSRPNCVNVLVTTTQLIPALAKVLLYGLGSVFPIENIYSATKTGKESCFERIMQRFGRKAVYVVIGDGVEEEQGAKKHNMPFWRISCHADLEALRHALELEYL
Target sequence (Q15475 whole entry, looked up): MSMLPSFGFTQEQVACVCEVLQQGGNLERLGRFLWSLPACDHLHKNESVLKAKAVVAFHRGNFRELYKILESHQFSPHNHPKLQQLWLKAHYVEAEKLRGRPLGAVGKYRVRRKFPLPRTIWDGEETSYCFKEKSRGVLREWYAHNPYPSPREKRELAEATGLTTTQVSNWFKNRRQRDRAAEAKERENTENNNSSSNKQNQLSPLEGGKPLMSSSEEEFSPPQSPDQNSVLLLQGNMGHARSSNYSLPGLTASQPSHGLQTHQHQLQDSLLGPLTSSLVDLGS
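Six1/Eya2 binding was read as AlphaScreen signal after compounds were pinned into GST-Six1 plus His-tagged Eya2 (5X stock 250/500 nM) in pH 8.0 Tris/NaCl/TCEP buffer, beads added, then incubated 1 h, 37 C, dark.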
TDP1 cell CPT: growth inhibition of DT40 Tdp1-/-;hTDP1 cells with camptothecin (screen for TDP1 inhibitors) | chicken DT40 Tdp1-/-;hTDP1 cells + 20 nM CPT, ATP luminescence, 48 h | Potency, µM (top dose mostly 46.2 µM), hits mostly inhibitors | 420,000 compounds, 12% hits; note: nearly all actives have a fitted effect of over 55% in size
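Chicken DT40 Tdp1-/- cells complemented with human TDP1, 400 cells/well, exposed to compounds plus 20 nM camptothecin for at least 48 h at 37 C; viability read as ATP content by CellTiter-Glo luminescence.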
CtBP-E1A inh: CtBP/E1A binding inhibition. AlphaScreen GST-E1A/His-CtBP binding, 1536-well; hits give low values. activity change, % (concentration not given with the values). 340,000 compounds, 0.49% hits. AID 651724; in the data active = activity change below about -65%; inconclusive = mostly about -30% to -63%
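Protein mix (5X: 125 nM each GST-E1A, His-CtBP) was incubated with pinned compound 2 h at 37 deg C in dark, in 50 mM Tris pH 8.0 buffer with 300 mM NaCl. Glutathione donor and nickel acceptor beads followed; AlphaScreen signal read after 1 h.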
IL-1B inflam inh: blocks inflammasome-driven IL-1 beta release; 360,000 compounds, 4.7% hits; THP-1 LPS/ATP IL-1B secretion, AlphaLISA, 16 h; hits give low values; activity change, % at 57.5 µM; AID 743279; in the data active = activity change below about -50%; inconclusive = mostly about -30% to -49%
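Secreted IL-1B measured by AlphaLISA bead assay after 16 h compound exposure of THP-1 cells; compounds (final up to 57.5 uM) added 1 h before LPS (250 ng/mL) and ATP (1.25 mM) stimulation; lower signal means less secretion.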
TDP1 block: blocks human tyrosyl-DNA phosphodiesterase 1; recombinant TDP1, AlphaScreen DNA substrate cleavage; Potency, µM (top dose mostly 130 µM), most hits filed as inhibitors; 350,000 compounds, 0.28% hits; AID 485290; note: nearly all actives have a fitted effect of over 40% in size
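Recombinant E. coli-expressed Tdp1 (1 nM) preincubated with compound 15 min at RT, then 5'-biotin/3'-phosphotyrosine-FITC DNA substrate (15 nM) added for 5 min. AlphaScreen beads (10 ug/ml) added, 10 min RT; tyrosine-FITC cleavage read as signal loss.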
TDP1 cell noCPT: qHTS for Inhibitors of human tyrosyl-DNA phosphodiesterase 1 (TDP1): qHTS in cells in absence of CPT | Potency, µM (titrated, usually from 46.2 µM), hits mostly inhibitors | DT40 Tdp1-/- hTDP1 cells, no CPT, ATP luminescence, 48 h | 420,000 compounds, 15% hits | AID 686978, 2013; note: nearly all actives have a fitted effect of over 55% in size
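Luminescent ATP content (CellTiter-Glo) served as the growth readout. Knockout chicken DT40 cells expressing human TDP1 were exposed to compounds without camptothecin for a minimum 48 hr at 37 °C.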
Hits are given with their value; - = inactive; ? = inconclusive; . = no result shown; ! = repeats disagree. This is a sample that favours compounds with a hit; in the whole collection about 18% have one here. Unless noted, calls come from the whole dose curve; as a rule, active = well fitted curve in the direction sought with a large enough effect; inconclusive = small, poorly fitted or top-dose-only effect, or another doubt; inactive = no such curve, though single readings can be large; an effect the other way counts as inactive or inconclusive.

SMILES	Six1-Eya2 inh	TDP1 cell CPT	CtBP-E1A inh	IL-1B inflam inh	TDP1 block	TDP1 cell noCPT
S=C1NC2(CCCCC2)NC12CCCCC2	-	-	.	-	-	-
C=C(CO)CC1CC(O)[C@]2(C)OC3CC4OC5C[C@]6(C)O[C@]7(C)CCC8OC9C[C@]%10(C)OC%11C(C)=CC(=O)OC%11CC%10OC9C[C@@H](C)C8OC7CC6O[C@]5(C)C/C=C\C4OC3CC2O1 (some centres undefined)	-	23.1µM	-	-	-	16.4µM
O=C(Nc1cccc(C(F)(F)F)c1)C1CCCN1S(=O)(=O)c1cccc2nsnc12 (centres undefined)	.	18µM	.	.	-	?
Cn1cccc1-c1cccnc1	.	-	.	.	-	-
Cc1ccc(S(=O)(=O)NCC(=O)OCC(=O)N2N=C(c3ccc(Cl)cc3)CC2c2ccco2)cc1C (centres undefined)	-	?	-	-	-	23.1µM
C=CCSc1nc2c(c(-c3ccsc3)c1C#N)CN(C)CC2	-	?	-	-	.	18.4µM
Cc1cc(C)cc(N2C(=O)NC(=O)/C(=C\c3cccn3-c3ccccc3)C2=O)c1	-	?	-	-98.5	-	?
FC(F)(F)c1ccccc1CNCCc1c[nH]c2ccccc12	-	?	.	-	.	14.6µM
COc1ccc(NC(=O)c2c(C)nn(Cc3ccccc3Cl)c2Cl)cc1Cl	-	-	-	-	-	?
N=C1c2ccccc2CN1NC(=O)c1ccc(Br)cc1	-	-	-	-102	-	-
FC(F)(F)c1ccc(CNCCc2ccc3c(c2)OCO3)cc1	-	-	.	?	.	-
C[C@@H]1CN([C@@H](C)CO)C(=O)c2c(c3ccccc3n2C)-c2ccccc2CO[C@H]1CN(C)C(=O)[C@H](C)c1ccccc1	-	16µM	-	-	.	18µM
Clc1ccc(-c2csc3ncnc(Sc4nnnn4C4CC4)c23)cc1	.	5µM	.	.	.	3.2µM
CS(=O)c1ccc(-c2nc(-c3ccc(F)cc3)c(-c3ccncc3)[nH]2)cc1 (centres undefined)	.	29.9µM!	.	.	-	15µM
Cc1cccc(N2CCN(C(=O)CCNS(=O)(=O)c3ccc4c(c3)oc(=O)n4C)CC2)c1C	-	?	-	-67.3	-	16.4µM
COc1ccc(-c2cc(=NCCC(=O)O)c3cc(C)ccc3o2)cc1	?	-	-	-58	-	-
COc1ccccc1CNc1nc(NCc2ccccc2SC)c2sccc2n1	-	6.51µM	-	-98.8	.	6.51µM
CC/C(=C(\c1ccc(O)cc1)c1ccc(OCCN(C)C)cc1)c1ccccc1	-	?	-	-	-	15µM
Cl.Cl.Cl.Cl.Cl.Cl.N.N.N.N.NNNNN.NNNNN.O.O.[Ru].[Ru].[Ru]	.	?	.	.	-	?
C(#CCN1CCCC1)CN1CCCC1	-	-	-	-	-	-
CC(O)C1C=CC=CC(=O)OC2CC3OC4C5OC5(C)CCC4(COC(=O)C4OC4(C)C(O)CO1)C2(C)C31CO1 (centres undefined)	-	0.052µM	-	-100	.	0.052µM
S=C(NCCc1ccccc1)N1Cc2ccc(Br)cc2-n2nncc2C1	-	?	-	?	.	?
COC(COC(N)=O)C1=C(N2CC2)C(=O)C(C)=C(N2CC2)C1=O (centres undefined)	-	0.164µM	-	-113.4	.	0.164µM
CCN(CC)C(C)C(=O)c1ccccc1 (centres undefined)	.	-	.	.	.	-
O=P(O)(O)CN1CCNCCN(CP(=O)(O)O)CCNCC1	-	6.5µM	-	-	.	6.5µM
Cn1c(=O)c2c(nc(SCc3ccccc3)n2Cc2ccc(Cl)cc2)n(C)c1=O	-	?	-	?	-	?
